Source: PubChem BioAssay
CCHFV vOTU inh – CCHFV vOTU protease inhibition | 370,000 compounds, 0.55% hits | AID 651958 | inhibition, % at 11.5 µM | Pep-AMC fluorescence; in the data active means inhibition above about 30%; further: 0% = vehicle wells with enzyme and 100% = no enzyme wells
MazF activator – activators of E. coli MazEF toxin-antitoxin RNase. FAM/BHQ RNA-DNA oligo cleavage fluorescence, 5 h. 350,000 compounds, 0.32% hits. AID 504720. activation, % at 20 µM. P0AE70; in the data active means activation above about 50%
Target sequence (P0AE70 whole entry, looked up): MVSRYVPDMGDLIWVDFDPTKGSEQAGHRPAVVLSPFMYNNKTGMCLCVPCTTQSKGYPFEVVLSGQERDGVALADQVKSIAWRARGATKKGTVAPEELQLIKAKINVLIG
BJeLR lethal – kills HRASV12-expressing BJeLR cells; BJeLR (HRASV12) viability, CellTiter-Glo ATP luminescence, 48 h; inhibition, % (concentration not given with the values); 300,000 compounds, 0.17% hits; in the data active means inhibition above about 50%
VHR inh abs – blocks human VHR1 dual specificity phosphatase | recombinant VHR phosphatase, pNPP absorbance | inhibition, % at 13.3 µM | 290,000 compounds, 0.52% hits | AID 1654; in the data active means inhibition above about 50%
Target sequence (P51452 whole entry, looked up): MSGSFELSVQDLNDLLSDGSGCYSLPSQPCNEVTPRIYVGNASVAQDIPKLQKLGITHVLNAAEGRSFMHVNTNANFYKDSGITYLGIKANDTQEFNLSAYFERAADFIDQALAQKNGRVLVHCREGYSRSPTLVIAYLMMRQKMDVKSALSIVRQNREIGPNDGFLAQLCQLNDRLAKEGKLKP
SARS 3CLpro inh – SARS-CoV 3CLpro protease inhibition | P0C6X7 | recombinant SARS-CoV 3CLpro, quenched FRET peptide cleavage | inhibition, % at 6 µM | 290,000 compounds, 0.14% hits; in the data active means inhibition above about 12%
* marks the source's active call; other numbers are inactive results; . = not tested or not shown; + = active, no number. Shown are actives, neighbours in structure and some others; about 1.4% of the full set was active somewhere.

SMILES	CCHFV vOTU inh	MazF activator	BJeLR lethal	VHR inh abs	SARS 3CLpro inh
CN(Cc1ccccc1F)C(=O)Cn1c(-c2cncs2)nc2ccccc21	-3	.	.	.	.
CSc1ccc(CN2CCC2(C)C(=O)NCc2cccc(C(F)(F)F)c2)cc1 (stereo not drawn)	10	.	.	.	.
Cc1ccc(NC(=S)NC(=O)CC2CC(C)(C)OC2=O)cc1 (stereo not drawn)	-3	12	1	58*	0
CCOC(=O)[C@]12CCCCC/C=C\1N(Cc1ccc(OC)cc1)C(=O)[C@H]2CC(=O)NCCC(C)C	17	.	.	.	.
C[n+]1cn(Cc2ccc(C#N)cc2)c2ccccc21	0	4	-4	53*	-3
CN1C2=N[C@H](c3ccccc3)CC(=O)N2/C(=C\c2ccccc2)C1Cc1ccccc1 (stereo partly drawn)	1	.	.	.	.
Cc1cccn2c(=O)c(/C=C3\SC(=S)NC3=O)c(NCCCN3CCOCC3)nc12	-11	-129	2	3	-2
Cc1ccc(-n2c(-c3ccc(Br)cc3)c[n+]3c2CCc2ccc4cccnc4c2-3)cc1	-5	-19	77*	31	1
c1ccc(CNCCc2c[nH]c3ccccc23)cc1	-2	6	1	6	-2
Cc1c[nH]c2cccc(-c3ccc(Cl)cc3Cl)c12	6	.	.	.	.
CC1CCN(c2ccc(C(=O)O)cc2NS(=O)(=O)c2ccccc2)CC1	6	.	.	.	.
C=CCn1c(=O)/c(=C\c2ccccn2)s/c1=C(/C#N)C(=O)NCC1CCCO1 (stereo not drawn)	4	264*	-5	11	-2
OC(c1ccc(Cl)c(F)c1)c1ncc(-c2ccccc2C(F)(F)F)[nH]1 (stereo not drawn)	-1	.	.	.	.
COc1ccc(N2CCC(CNC(=O)Nc3cccc(OC)c3)C2)cc1 (stereo not drawn)	6	4	-7	33	0
CCN1/C(=C/C(C)=C/c2sc3ccccc3[n+]2CC)Sc2ccccc21	17	-49	63*	18	-1
COc1ccc(/C=C(\C#N)C(=O)NCCc2ccccc2)cc1OCc1ccccc1	-3	84*	-14	3	-6
COC(=O)[C@]12C[C@H](CC(=O)N3CCSCC3)C(=O)N(CCc3ccc(OC)c(OC)c3)C1=C[C@H](COCc1ccccc1)O[C@@H]2C	0	.	.	.	.
NC(=O)c1ccsc1NC(=O)CS(=O)(=O)c1ccc(Cl)cc1	5	5	2	56*	-1
CCc1nc(SCC(=O)Nc2ccc3c(c2)OCCO3)c2oc3ccccc3c2n1	3	-15	1	31	-1
CC1(C)c2ccccc2N2CCC(=O)NC21/C=C/c1ccco1 (stereo not drawn)	-10	106*	5	7	3
CCOC(=O)c1c(N)n(CCN2CCCCC2)c2nc3ccccc3nc12	-255	-10	8	6	-2
O=C(/C=C/c1ccc(F)cc1)NNC(=O)CCN1CCN(Cc2ccccc2)CC1	-4	-9	55*	-9	4
CCNC(=S)NCCN1CCCCC1	-4	123*	-5	4	-4
CCS(=O)(=O)c1nc(S(=O)(=O)c2ccc(Cl)cc2)c(N2CCC(C(N)=O)CC2)s1	10	9	-3	56*	4
COC(=O)[C@@H]1C[C@@]2(c3ccccc3)c3ccccc3N(S(=O)(=O)c3ccccc3)[C@H]2N1C(=O)CNC/C=C(\C)CCC=C(C)C	12	.	.	.	.
SMILES	CCHFV vOTU inh	MazF activator	BJeLR lethal	VHR inh abs	SARS 3CLpro inh
Cc1cc(C)cc(OCC(=O)N2N=C(c3cccnc3)CC2(O)C(F)(F)F)c1 (stereo not drawn)	-15	-1	3	32	4
CCCOc1ccc(C(=O)Nc2ccc(S(=O)(=O)Nc3cc(C)nc(C)n3)cc2)cc1	-14	-2	-6	52*	0
C=CC[C@@H]1NN2C(=O)[C@@H](C)[C@@H]3c4ccccc4C=NN3[C@@H]2c2ccccc21	-3	.	.	.	.
COCc1c(C(C)C)nc(C(C)C)c(/C=C/[C@@H](O)C[C@@H](O)CC(=O)O)c1-c1ccc(F)cc1	.	.	72*	.	.
COC(=O)[C@]12C[C@H](CC(=O)N3CCC(c4ccccc4)CC3)C(=O)N(Cc3ccccc3)C1=C[C@H](COCc1ccccc1)O[C@@H]2C	15	.	.	.	.
Cc1ccc(-c2cc(NC(=O)CCl)n(-c3ccccc3)n2)cc1	9	3	3	-13	11
Cc1ccc(Cn2cc(CN(C)S(=O)(=O)c3ccccc3Br)nn2)cc1	-4	.	.	.	.
CCOC(=O)CN1C(=O)C2(OCCCO2)c2cc(Br)ccc21	-10	3	-6	59*	1
CCOC(=O)Cn1c(=O)c(-c2ccccc2NCc2ccccc2)nc2ccccc21	1	61*	-8	.	-1
Cc1sc2ncnc(N/N=C/c3cccc(O)c3)c2c1C	1	5	4	-10	-6
O=C(NCc1ccccc1F)C1C2C=CC3(CN(Cc4ccccc4)C(=O)C13)O2 (stereo not drawn)	-6	.	.	.	.
CCOC(=O)[C@@]12CCCC3=C1N(CCC3)C(=O)[C@H]2CC(=O)NCC1CCCCC1	10	.	.	.	.
CCC(C)CNC(=O)c1oc(=O)c2ccccc2c1-c1ccc(C)cc1 (stereo not drawn)	9	.	.	.	.
COc1ccc(-c2nnn3c2Cn2c4ccccc4c(=O)n2[C@@H](C)C3)cc1	-14	.	.	.	.
CCOC(=O)c1ccc(N2N=C(C)/C(=C/C=C/c3ccco3)C2=O)cc1	-8	0	-6	4	3
O=C(NCc1ccccc1)c1cc(S(=O)(=O)N2CCOCC2)ccc1F	5	50*	1	27	4
C=CCCC(=O)N1CCCC(C(=O)c2cccc(OC)c2)C1 (stereo not drawn)	-12	2	2	57*	-7
COc1ccc(S(=O)(=O)Nc2ccc3c(c2)C(=O)N([C@H](C)CO)C[C@H](C)[C@@H](CN(C)S(=O)(=O)c2cccs2)O3)cc1	0	54*	.	.	.
COc1ccc(Cn2c3nc4ccccc4nc3c3c(=O)n(Cc4ccco4)c(C)nc32)cc1	.	.	.	91*	.
CCOc1ccc(-n2ccnc2SCC(=O)Nc2nnc(CC)s2)cc1	8	1	-6	55*	0
COC(=O)c1cc(NC(=O)CN(c2ccccc2OC)S(=O)(=O)c2ccccc2)ccc1Cl	5	-7	4	6	13*
CCOC(=O)[C@@]12CCC3=C1N(CCC3)C(=O)[C@H](CC(=O)NCC13CC4CC(CC(C4)C1)C3)C2	3	.	.	.	.
CC(=O)c1cc(-c2cccc(CO)c2)c(=O)n2c1CCC2	-6	.	.	.	.
COc1ccc(NC(=O)CN(C)C(=O)c2ccccc2OC)cc1	-9	9	0	51*	-1
Cc1ccc(S(=O)(=O)NCC2CCC(C(=O)NC3CCCCC3)CC2)cc1 (stereo not drawn)	-9	2	3	58*	1
COc1ccc(C(CNC(=O)C2CCN(S(=O)(=O)c3ccc(F)cc3)CC2)N(C)C)cc1 (stereo not drawn)	11	+	3	-12	-1
CCN(CC(=O)Nc1ccc(NC(C)=O)cc1)C(=O)C(c1ccccc1)c1ccccc1	2	2	5	51*	1
O=C1SC(Cc2ccccc2)C(=O)N1c1ccccc1 (stereo not drawn)	-3	14	89*	8	3
CCOC(=O)N1CCN(c2c(-c3ccc(C)cc3)c(=O)c2=O)CC1	-5	-2	-3	54*	-4
